# Source: PubChem BioAssay
# Hits are enriched below; roughly 2.1% of the tested compounds scored in any of these assays.
# D2 antagonist: HTS Assay for Allosteric Antagonists of the Human D2 Dopamine Receptor: Primary Screen for Antagonists; HEK293 TREx D2 cells, calcium flux, dopamine EC80; D(2) dopamine receptor (Homo sapiens), P14416; AID 485344, 2010; inhibition, % at 10 µM; 340,000 tested, 2% active; in the data active = inhibition above about 30%; inactive = below that, where a call was filed; note: 0% is about no effect
# Target sequence (P14416 whole entry, looked up): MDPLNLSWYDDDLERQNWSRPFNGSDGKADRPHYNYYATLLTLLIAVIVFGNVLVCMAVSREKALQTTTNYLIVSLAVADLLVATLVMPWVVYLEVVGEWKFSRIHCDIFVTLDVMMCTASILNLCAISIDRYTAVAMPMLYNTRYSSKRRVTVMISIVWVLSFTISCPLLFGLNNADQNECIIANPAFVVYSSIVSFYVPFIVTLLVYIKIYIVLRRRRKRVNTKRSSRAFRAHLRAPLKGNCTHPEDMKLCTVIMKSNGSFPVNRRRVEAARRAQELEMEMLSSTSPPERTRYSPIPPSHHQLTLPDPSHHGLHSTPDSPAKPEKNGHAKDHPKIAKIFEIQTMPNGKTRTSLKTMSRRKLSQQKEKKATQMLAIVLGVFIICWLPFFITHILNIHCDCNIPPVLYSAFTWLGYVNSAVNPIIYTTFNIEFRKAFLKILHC
#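 Compounds are added to dye-loaded, induced HEK293 T-REx cells coupled to calcium release via D2; after a 3 min kinetic read an EC80 dopamine stimulus is given and fluorescence is recorded for 3 more min.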
# D2 PAM-1: Beta-Arrestin HTS for Positive Allosteric Modulators of the Human D2 Dopamine Receptor: Potentiators. D(2) dopamine receptor (Homo sapiens), P14416. DiscoveRx D2 beta-arrestin cells, luminescence, 90 min; 100% = 57 uM dopamine signal. potentiation, % (test concentration not listed). 360,000 tested, 0.23% active; in the data active = potentiation above about 50%; inconclusive = mostly about 30% to 49%
#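 PathHunter beta-arrestin assay in DiscoveRx D2 cells. Compounds were added with an EC20 of dopamine (50 nM final) for 90 min at 37 deg C. Luminescence was read 1 h after detection reagent, with 57 uM dopamine as the EC100 control.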
# D2 PAM-2: HTS Assay for Positive Allosteric Modulators of the Human D2 Dopamine Receptor: Primary Screen for Potentiators; potentiation, % at 10 µM; D(2) dopamine receptor (Homo sapiens), P14416; HEK293 T-REx D2, calcium flux, EC20 dopamine potentiation; 340,000 tested, 0.34% active;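 active = potentiation over 3 SD above the plate norm, cut at about 30% in these data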; note: 0% is about no effect
#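 Tetracycline-induced HEK293 T-REx cells force-coupled to calcium signalling expressed D2; compounds were pin-added after a 10 s baseline, read kinetically 180 s, then an EC20 dopamine challenge followed with a further 180 s calcium read.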
# LDHA inh: qHTS assay for inhibitors of human lactate dehydrogenase; L-lactate dehydrogenase A chain (Homo sapiens), P00338; purified LDHA, NADH/diaphorase-resazurin fluorescence; hits give low values; activity change, % (values are at about 110 or 230 µM); 480,000 tested, 0.15% active; AID 1347041, 2019; in the data active = activity change below about -30%; inconclusive = mostly about -25% to -30%;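 note: plate controls were DMSO wells for no effect and wells without enzyme for full effect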
#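 LDH5 2 nM; NADH 0.06 mM, pyruvate 0.2 mM; 200 mM Tris pH 7.4, EDTA, Tween-20; 5 min RT. Detection: diaphorase 0.133 mg/mL + resazurin 37 µM, fluorescence ex540/em590 at 0 and 20 min; normalized to enzyme-free and DMSO wells.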
# D2 ag-1: HTS Assay for Allosteric Agonists of the Human D2 Dopamine Receptor: Primary Screen for Agonists. HEK293 T-REx D2 cells, calcium flux agonist mode. activation, % at 2 µM. 340,000 tested, 0.53% active. AID 485358, 2010;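 active = activation over 3 SD above normal in the single-dose calcium agonist read, cut at about 30% in these data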; note: 0% is about no effect
#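 In this primary screen, compounds producing a positive calcium signal within 180 s of addition to tetracycline-induced, force-coupled HEK293 Trex D2 cells are flagged; cells are dye-loaded with a no-wash calcium kit beforehand.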
# D2 ag-2: Beta-Arrestin HTS for Positive Allosteric Modulators of the Human D2 Dopamine Receptor: Agonists; DiscoveRx PathHunter D2 beta-arrestin, luminescence, 90 min; 100% = 57 uM dopamine signal; activation, % (test concentration not listed); 360,000 tested, 0.084% active; in the data active = activation above about 40%; inconclusive = between about 15% and that limit
#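 Agonist mode: compounds alone added to overnight-plated D2 PathHunter cells for 90 min at 37 C, with 57 uM final dopamine (EC100) defining full response. Beta-arrestin recruitment detected by chemiluminescent reagent, read after 1 h at ambient temperature.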
# D3 ag: qHTS of D3 Dopamine Receptor Agonist: D3 Dopamine Receptor B-arrestin Agonist Confirmatory Assay. Potency, µM (titrated, usually from 76.9 µM), without a hit: at the highest dose activation, actives largely listed as activators. DiscoveRx D3 beta-arrestin cells, luminescence, 90 min. AID 720506, 2013. 2,300 tested, 4% active. shares compounds with D2 ag-1;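 note: potency is the fitted concentration of half-maximal effect; 100% = dopamine control response; nearly all actives have a fitted effect of over 70% in size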
# D2 ag-3: qHTS of D3 Dopamine Receptor Agonist: D2 Dopamine Receptor B-arrestin Agonist Counterscreen; shares compounds with D2 ag-1; DiscoveRx PathHunter D2 beta-arrestin, luminescence, 90 min; response scale: percent relative to full dopamine signal; Potency, µM (top dose mostly 76.9 µM), inactives show at the top dose activation, actives largely listed as activators; 2,300 tested, 5.9% active; AID 720507, 2013; note: potency is the fitted concentration of half-maximal effect; % of control where 0% means no effect; nearly all actives have a fitted effect of over 70% in size
# Active calls of the source: *; ? = inconclusive; . = no result shown. Unless noted, calls come from the whole dose curve; as a rule, active = well fitted activation curve with a large enough effect; inconclusive = small, poorly fitted or top-dose-only effect; inactive = flat fitted curve, though single readings scatter.
SMILES,D2 antagonist,D2 PAM-1,D2 PAM-2,LDHA inh,D2 ag-1,D2 ag-2,D3 ag,D2 ag-3
Cc1ccc2[nH]c(=O)c3cc(C(=O)N(C)Cc4ccco4)sc3c2c1,-11,-1,-12,-1,82*,-6,-3%,-3%
Cc1ccc(-c2nc(CN3CCCC3c3ccsc3)co2)c(C)c1 (stereo not drawn),.,.,.,2,.,.,.,.
Cc1cccc(C)c1N=Cc1c(O)n(-c2nccs2)c(=O)c2ccccc12,4,-18,-11,-10,1,-1,.,.
O=C(c1cc(-c2ccccc2Cl)on1)N1CCN(C(=O)c2ccco2)CC1,4,-18,-1,-4,0,-2,.,.
Fc1cc(F)cc(Nc2nc(Cl)nc(NC3CCCC3)n2)c1,-4,.,-5,-3,-1,.,-6%,0%
O=C1CSc2sc(=S)sc2SC1,.,.,.,1,.,.,.,.
C[C@@H](CO)NC(=O)[C@H]1O[C@@H](n2cnc3c(N)ncnc32)[C@H](O)[C@@H]1O,.,-6,.,-6,.,-4,.,.
O=C(c1ccccc1)N1CCN(CC#Cc2ccccc2)CC1,.,-7,-9,-2,.,3,?,6%
CC1(C)C2CC[C@]1(C)C(=O)N(CCCCN1CCN(c3ccccn3)CC1)C2=O,116*,?,-21,-1,86*,70*,?,0.063µM*
COc1ccc(C)cc1NC(=O)c1ccc(CN2CCc3ccccc3C2)cc1,26,-14,-13,4,1,-1,.,.
O=C(CSc1nc2c(c(=O)[nH]1)CCC2)Nc1oncc1-c1ccccc1,.,.,.,4,.,.,.,.
Cc1cccc(C(=O)NCc2nnc(SCC(=O)NCc3ccccc3)n2-c2ccccc2)c1,.,.,.,1,.,.,.,.
CC(C)c1ccc(CCNC(=O)Cn2ncc3ccccc3c2=O)cc1,.,.,.,-8,.,.,.,.
Cc1ccc(S(=O)(=O)N2CCOCC2)cc1NC(=O)COC(=O)Cc1ccccc1,.,5,.,-4,.,-1,.,.
O=C(NCCN1CCOCC1)c1cccc(Br)c1,.,-6,.,-4,.,2,.,.
COC(=O)c1ccc(NC(=O)CN2CCN(c3ccccc3)CC2)cc1,95*,13,-22,-2,71*,?,-3%,?
Cc1ccccc1CN1CCC(n2nccc2NC(=O)c2ccc3c(c2)OCO3)CC1,-6,-47,-1,-1,0,-9,.,.
COc1ccc(NC(=O)NC2(C(F)(F)F)Oc3ccccc3O2)cc1,.,.,.,72,.,.,.,.
CCC(=O)Nc1ccc2c(c1)nc(CCN1CCN(c3ccccc3)CC1)n2C,21,-9,-22,0,62*,4,-5%,7%
CCCNC(=O)C(Cc1ccc(Br)cc1)NC(=O)c1ccc(C#N)cc1 (stereo not drawn),19,-1,-1,-13,0,-2,-8%,-4%
COc1cc(NC(=O)CCc2c(C)c3ccc(C)cc3oc2=O)cc(OC)c1OC,.,.,.,-24,.,.,.,.
Cc1ccccc1C1CC(=O)N2CN(Cc3ccccc3)CSC2=C1C#N (stereo not drawn),.,.,.,67,.,.,.,.
O=C(O)CCn1cc(-c2ccc(F)cc2)nc1-c1ccncc1,.,-7,.,-4,.,-1,-13%,-5%
Nc1nc(-c2ccc(Cl)cc2)nc(-c2ccc(Cl)cc2)n1,10,0,13,1,0,0,.,.
CC(C)c1cccc(C(C)C)c1OC(=O)[C@H]1OC(c2ccc(Br)cc2)=C[C@@H]1c1ccc(Br)cc1,1,7,8,1,1,5,14%,5%
SMILES,D2 antagonist,D2 PAM-1,D2 PAM-2,LDHA inh,D2 ag-1,D2 ag-2,D3 ag,D2 ag-3
CCOc1ccc(N2C(=O)CN=C2Nc2ccccc2Cl)cc1,-5,-13,-7,-6,0,-2,.,.
O=C(CN1CCN(c2ccccn2)CC1)Nc1ccc(F)c(F)c1,18,3,-18,-10,52*,?,?,16%
Cc1cc(NCc2ccc(F)cc2)nc2cc(Cl)ccc12,20,-6,-12,-13,0,12,-13%,-2%
O=C(c1cccs1)N1CCN(Cc2cn[nH]c2-c2ccc(F)cc2F)CC1,53*,7,-26,-1,80*,?,?,?
Cn1ccc(C(=O)Nc2ccc3c(c2)OCCO3)n1,22,4,8,1,0,3,-5%,-3%
COc1ccc(-c2cc(C#N)nc(Cl)n2)cc1,26,-4,5,-9,3,-2,-15%,-3%
COc1ccc(NC(=O)C(=O)NCCN2CCN(C(=O)c3ccco3)CC2)cc1,22,20,-13,-3,39*,14,5µM*,23%
C=CCC(=O)NC1CC(C)(C)Cc2c1cnn2-c1ccc(C)cc1 (stereo not drawn),14,0,-20,1,72*,4,-8%,-5%
O=C(c1cccs1)N1CCC(C(=O)N2CCN(Cc3ccc4c(c3)OCO4)CC2)CC1,52*,7,-22,1,68*,?,17%,?
O=C(c1ccco1)N1CCN(C(=O)C2CCN(S(=O)(=O)c3cccs3)CC2)CC1,-1,-13,-11,-4,1,-5,0%,1%
c1ccc(OCCN2CCN(Cc3nc(-c4ccc5c(c4)OCO5)no3)CC2)cc1,69*,-3,-12,-6,64*,6,?,?
COc1ccc(CC(=O)Nc2ccc(S(=O)(=O)NC(C)C)cc2)cc1,.,-4,.,2,.,3,22%,11%
c1ccc(N2CCN(Cc3cnc(N4CCOCC4)s3)CC2)cc1,38*,-14,-40,1,63*,-10,7%,?
